Screen size: about 360,000 compounds; about 9,100 (2.5%) were called active. Inconclusive results (about 4%) are left out. This is one part of a sample in which actives are shown more often than they occur. No stated cut-off is given here; in the data, active means max response below about -50%; inconclusive means no clear call, values can overlap the other calls; inactive means above that.
Each compound was assayed against D(3) dopamine receptor (Homo sapiens) (UniProt P35462) (assay: qHTS of D3 Dopamine Receptor Antagonist: qHTS). Conditions: D3R cells, DiscoveRx beta-arrestin luminescence, antagonist mode; active compounds read low.
D(3) dopamine receptor (Homo sapiens), sequence (P35462 whole entry, looked up): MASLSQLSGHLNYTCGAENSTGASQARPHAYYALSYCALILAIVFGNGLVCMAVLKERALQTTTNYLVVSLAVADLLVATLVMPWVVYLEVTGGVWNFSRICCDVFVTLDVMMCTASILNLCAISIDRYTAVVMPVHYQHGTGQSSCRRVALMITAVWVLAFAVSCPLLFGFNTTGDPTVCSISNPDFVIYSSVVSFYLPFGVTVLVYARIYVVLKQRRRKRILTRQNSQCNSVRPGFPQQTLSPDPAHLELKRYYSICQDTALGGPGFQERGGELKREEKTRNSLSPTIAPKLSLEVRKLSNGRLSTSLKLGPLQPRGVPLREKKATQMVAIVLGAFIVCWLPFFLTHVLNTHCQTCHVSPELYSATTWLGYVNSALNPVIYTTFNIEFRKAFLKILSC
Method in brief: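 Cells expressing the human receptor were seeded at 1500 cells/well, incubated overnight at 37 degrees C in 5% CO2, then exposed to library compounds with dopamine controls for 90 minutes at 37 degrees C before luminescent detection.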
On the % scale 0 is the no-effect control and ±100 the full control effect.

| Structure (SMILES) | max response, negative = inhibition |
| --- | --- |
| CC1(C(=O)NCc2cccc3ccccc23)CCN1Cc1ccc(-c2ccccc2)o1 (stereo unspecified) | 34.9% (inactive) |
| COc1ccccc1-c1cc(NC(C)=O)c2ncc(-c3ccc(F)cc3)n2c1 | 0% (inactive) |
| Cc1ccc(OCCNC(=O)CN2C(=O)NC3(CCCC3)C2=O)cc1 | -22.9% (inactive) |
| OC(c1ccccc1)c1nc(-c2cnc3ccccc3c2)cs1 (stereo unspecified) | 4.32% (inactive) |
| Cc1ccc(NC(=O)CCN2CCc3ccccc3C2)cc1 | -94.8% (active) |
| O=C(OCc1cn([C@H]2C[C@H](c3ccccc3)N(C(=O)c3cccs3)C[C@@H]2O)nn1)c1ccccc1 | -25.2% (inactive) |
| COC(=O)c1ccc2nc(-c3ccc(OC)c(OC)c3)c(Cc3ccccc3)n2c1 | 1.12% (inactive) |
| CC1CC(C)CN(CCOc2cccc3ccccc23)C1 (stereo unspecified) | -86.3% (active) |
| Cc1c(NS(=O)(=O)c2ccc(NC3CCCC3)c([N+](=O)[O-])c2)c(=O)n(-c2ccccc2)n1C | -21.5% (inactive) |
| O=C(Nc1cc(F)ccc1F)c1ccc2c(=O)n3c(nc2c1)CCC3 | 8.55% (inactive) |
| Cc1ccc2cccc([N+](=O)[O-])c2n1 | 0% (inactive) |
| O=C(NC(=S)N1CCc2ccccc21)c1ccco1 | -1.16% (inactive) |
| Cc1nc(Nc2ccc(S(=O)(=O)N3CCCC3)cc2)c2nnn(Cc3ccccc3)c2n1 | -69.4% (active) |
| COc1ccc(NC(=S)N2CCC(NC(=O)c3cccc(F)c3)CC2)cc1 | -3.67% (inactive) |
| COc1ccc(N2CCN(Cc3nnc(-c4ccccc4)o3)CC2)cc1 | 11.3% (inactive) |
| COc1cccc(CN2CCC(C(=O)NC(c3ccc4c(c3)OCO4)c3ccccn3)CC2)c1 (stereo unspecified) | -21.6% (inactive) |
| COC(=O)c1ccc(CN2CCC(CO)(Cc3ccc(OC)cc3)CC2)cc1 | -62.3% (active) |
| Cc1ccc(S(=O)(=O)N2CCCCC2)cc1NC(=O)CCNC(=O)c1ccccc1Cl | 25.5% (inactive) |
| CNC[C@H]1OCc2cnnn2CCCC(=O)N([C@H](C)CO)C[C@@H]1C | 11.4% (inactive) |
| COc1ccc(NC(=O)CCCC2CCCCC2)c(OC)c1 | 11.6% (inactive) |
| CC(=O)Nc1cncc(-c2ccccc2CO)n1 | 10.6% (inactive) |
| CC1=C(C(=O)N2CCOCC2)CC(CC(=O)NCC2CCCCC2)C(=O)N1Cc1ccc(F)cc1 (stereo unspecified) | -11.1% (inactive) |
| Cn1c(C(=O)NCCN2CCc3ccccc3C2)cc2c(=O)[nH]c3ccccc3c21 | -59.2% (active) |

| Structure (SMILES) | max response, negative = inhibition |
| --- | --- |
| COc1cccc(CNC(=O)CCC2CCCN(Cc3ccc(OC(F)F)cc3)C2)c1 (stereo unspecified) | -23.3% (inactive) |
| CCOC(=O)N(C)c1c(CC)nc2c(OCc3ccccc3C(=O)OC)cccn12 | -50.7% (active) |
| Cc1c(C(=O)Nc2ccccc2Cl)oc2ccc(S(=O)(=O)N3CCC4(CC3)OCCO4)cc12 | 22.3% (inactive) |
| CCCNC(=O)C1(C)CCCN(Cc2c(C)nn(-c3ccccc3)c2C)C1 (stereo unspecified) | 19.2% (inactive) |
| CC1(C)OC(=O)C2=C(CC(c3ccccc3)OC2CCc2ccccc2)O1 (stereo unspecified) | -29.7% (inactive) |
| COc1ccc(NC(=O)c2ccc(C#CC(C)(C)O)cc2)cc1 | -1.8% (inactive) |
| COc1ccc(CC(N)c2csc(NC(=O)NC(c3ccccc3)c3ccccc3)n2)cc1 (stereo unspecified) | -20.6% (inactive) |
| S=c1[nH]nc(-c2cccs2)n1/N=C/c1cn(-c2ccccc2)nc1-c1ccc(Cl)cc1 | -16% (inactive) |
| CCC1(c2ccccc2)NC(=O)N(CC(=O)c2ccc3c(c2)OCO3)C1=O (stereo unspecified) | 4.79% (inactive) |
| COC(=O)Cc1c(O)ccn(Cc2cccc(C(F)(F)F)c2)c1=O | -71.6% (active) |
| CCCCn1nnnc1C1(C)CCC(=O)N1Cc1ccc(OC)c(OC)c1 (stereo unspecified) | 27.1% (inactive) |
| CCN(CC)CCNc1ccc(Cl)cc1[N+](=O)[O-] | -86.2% (active) |
| CCOc1ccc(CCNC(=O)COC(=O)c2ccc(C)c(S(=O)(=O)N3CCOCC3)c2)cc1OCC | -5.11% (inactive) |
| COc1ccc(S(=O)(=O)N2CCC(C(=O)NCCC(=O)Nc3ccccc3OC)CC2)cc1 | 23.8% (inactive) |
| Cc1cc(=O)oc(C)c1C(=O)NCc1ccc(F)cc1 | -14.8% (inactive) |
| CC1=C(C(=O)N2CCOCC2)CC(CC(=O)NCCCN(C)C)C(=O)N1Cc1ccc(C(C)(C)C)cc1 (stereo unspecified) | 35.5% (inactive) |
| COCC1CCN(C(=O)C2CCC(=O)N(Cc3cccc(C(F)(F)F)c3)C2)CC1 (stereo unspecified) | -5.12% (inactive) |
| Oc1ccccc1/C=N/n1c(-c2cccs2)n[nH]c1=S | -79.6% (active) |
| C=C(C)C(=O)O[C@H]1C/C(C)=C\C(=O)/C=C(\C)[C@H](O)[C@@H]2OC(=O)C(=C)[C@@H]21 | -61.4% (active) |
| C[C@@H]1CN([C@@H](C)CO)C(=O)c2c(c3ccccc3n2C)-c2ccccc2CO[C@H]1CN(C)C(=O)C1CC1 | 5.32% (inactive) |
| COc1ccc(CCNC(=O)Nc2ccc3c(c2)c(=O)n(C)n3C)cc1OC | 6.66% (inactive) |
| CCCC(NS(=O)(=O)c1ccc(OC)cc1)C(=O)O (stereo unspecified) | -4.83% (inactive) |
| O=C(NCc1ccccc1)C1c2ccccc2OCC(=O)N1CCCN1CCOCC1 (stereo unspecified) | 0.216% (inactive) |

Source: PubChem BioAssay AID652054 (National Center for Advancing Translational Sciences (NCATS), 2013)
